Our source for the PBM binding z-score values is the supplement of paper PMC6555819.

One test has as its system LXRb homodimer (NR concentration 270 nM). Kind of test: PBM binding z-score (relative to random genomic background probes); higher = stronger binding; sequences stand for … in GC…GCGATTGACAGCGTAGAATGAAGG
Summed up:
(§1)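 Probes were double-stranded and carried 34-nt variable regions with direct-repeat seeds, single-nucleotide variants, half-site ablations and random human genomic background sequences, printed on custom Agilent 4×180K protein-binding microarrays. Arrays were incubated 1 h with ligand-free nuclear receptor dimers in PBS pH 7.4, 2% milk, 0.02% Triton X-100, 1 mM DTT, 0.2 mg/mL BSA and 0.4 mg/ml salmon testes DNA. Antibodies against each partner (one per run) detected binding, and scanned fluorescence was regression-normalized. Binding z-scores use the random background probes as reference.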
Take TCAGACACGTGAAGGTAACTCAGGTACGCAGTCG: the PBM binding z-score was -0.58.
Consider CCTACTGGGCCATTCAAAGGTCATTGATCATATG, for which the PBM binding z-score was determined as 0.576.
Still for that read-out and setting: the same measure for CGTCAAAGTTCAAGGTAACGTATCAGAAAGCAGC: 1.15.
As for CCGTGTAGGTTATGGGGCATTCAGGCAACGGTGA, the PBM binding z-score was found to be 0.31.
Sequence CGTCCAAGGTCAATGCTAGGTCCGTGAAAGCATT displayed a PBM binding z-score of 0.496.
The same measure, in the same setting: the same measure for TCTTGTAGATCAAGCAGGTTACGAAAGCCTGAGT: -0.527; for ATCTCTAGGTAAAGTTCAGTGCAAGATCGATAGA: 0.722; for AGTCAAAGTTCATCTAGGTGACGTAAGATATGCT: 1.52.
Regarding CGTCCAAGATCAGAGAGGTCAGTGAATGCCGAGT, the PBM binding z-score stood at 0.00137.
Same read-out and setting: the same measure for CAGCCTAGGTCAGAGCCAGTATAGGAGGAACGTT: -0.514.
Sequence GCTAGCTGGTCAGTAAAAGGTCACACACCGGTCG gave a PBM binding z-score of 0.195.
TCTGCTAGCTCAACGATGGTCAGCTAATCTGCTA registered a PBM binding z-score of -1.03.
Same read-out and setting: with AGAATGAGGTTATACGTAGATTAGGGAAGAAAGT the figure was 0.111.
TCTTGTAGATCAATTGAGGTTAAGAAAGTGCGCT returned a PBM binding z-score of -0.0639.
On the same count and under the same terms, the same measure for GGAACGAGGGCAACTTGATAGCAGAGTTTGATGG: -0.203.
Still for that read-out and setting: with TCGAGTAAGTTAGGGGCATTCAGAATGGCGTCGA the figure was -1.13; with CCTACTGGGCCAAAGGTCATTGCTTCCAATGCTC, 0.985.
The same measure, in the same setting: with TTACCAAGGTGAAGATCGTTGATCCCTCTGTAGA the figure was -0.815; with CCAGGCAGGTGAAAGGTAACTCAGTCTGGTACGC, -0.921.
In the case of CCTCGGAGGACAGAAGGTCAGAGGTGTCCGCTTT, the PBM binding z-score is -0.636.
On the same count and under the same terms, the same measure for GCGACTGGGGCAAAGCAGGTTACCATTAGGTTGG: -0.906; for TCTCGGAGAACACGAAAGGTCAGAGCTCGACATC: -0.199.
Consider CCTTACGGGTCAAGAGGTTATAGCACGACGAGCG, for which the PBM binding z-score was -0.435.
On the same count and under the same terms, the same measure for TAGCCTAGGTCGTGGGCCAGTATACCACGCGAAC: -0.88; for TCATATAGGTAAATGCTAGGTGAAGGTCCGATCT: 0.0631.
Sequence CCGAGTAGGTTATGGGGCATTCTGGCAACGGTGA displayed a PBM binding z-score of -0.33.
Same read-out and setting: with TCATATAGGTTAACAGGTGAAAGTCCGTAAGTTA the figure was 0.145.
On to CCTCGGAGGACAGAAGGTCAGAGATGTCCGCTTT, for which the PBM binding z-score was -0.867.
The same measure, in the same setting: with GCTTGTAGATCAATGTTAAGAAAGACTAAGCTAA the figure was -0.377.
GGAACGAAGGCAAGTTGATAGCAGAGTTTGATGG showed a PBM binding z-score of -1.2.
For CCTAGTTGGCCAGGAGGTCACACACCGGATATGA, the PBM binding z-score is 0.178.
GATACAGGATCAAGGCCAGAGTACGCGTATTGAT: the PBM binding z-score was -0.452.
Same read-out and setting: with ATATGTAGGTTATCGAGTCATTCAGTTTGCGCAT the figure was 0.701.
The same measure, in the same setting: the same measure for ACTATCAGTTGACTTAGGGCAACCGATACGACGC: 0.543; for CATACAAGGTCAGCTAGGCCAGAGTAGGGACGGC: 0.921.
On the same count and under the same terms, with CGTCGAAGTTCAACTAAGGTAACGTAAAGCACGC the figure was 0.375; with ATATGTAGGTTATATCCGGGTCATTCAGGCTATG, 1.44; with TCTGGTTGGTCACGGAGGTCACACACGACGGGTA, 1.47.
TCGAGTAGGTTAGTCGGGGCATGCAGCCAACATA returned a PBM binding z-score of -0.894.
Still for that read-out and setting: with CCTAACGGGTCACGAGGTTATAGCACGACGAGCG the figure was -0.146.

A further test has as its system PPARa:RXRa (NR concentration 270 nM, RXRa partner concentration 90 nM). The description is as above. A digest of the protocol: as §1
Take TCAGACACGTGAAGGTAACTCAGGTACGCAGTCG: the PBM binding z-score was 0.588.
CCTACTGGGCCATTCAAAGGTCATTGATCATATG registered a PBM binding z-score of 4.43.
On to CGTCAAAGTTCAAGGTAACGTATCAGAAAGCAGC, for which the PBM binding z-score came to 4.61.
On the same count and under the same terms, with CCGTGTAGGTTATGGGGCATTCAGGCAACGGTGA the figure was 2.13; with CGTCCAAGGTCAATGCTAGGTCCGTGAAAGCATT, 4.84; with TCTTGTAGATCAAGCAGGTTACGAAAGCCTGAGT, 1.03.
ATCTCTAGGTAAAGTTCAGTGCAAGATCGATAGA showed a PBM binding z-score of 2.52.
Still for that read-out and setting: the same measure for AGTCAAAGTTCATCTAGGTGACGTAAGATATGCT: 4.98.
Same read-out and setting: with CGTCCAAGATCAGAGAGGTCAGTGAATGCCGAGT the figure was 2.52; with CAGCCTAGGTCAGAGCCAGTATAGGAGGAACGTT, 1.69; with GCTAGCTGGTCAGTAAAAGGTCACACACCGGTCG, 4.21.
TCTGCTAGCTCAACGATGGTCAGCTAATCTGCTA registered a PBM binding z-score of -0.335.
The same measure, in the same setting: with AGAATGAGGTTATACGTAGATTAGGGAAGAAAGT the figure was 3.21.
On the same count and under the same terms, the same measure for TCTTGTAGATCAATTGAGGTTAAGAAAGTGCGCT: 1.74.
Still for that read-out and setting: the same measure for GGAACGAGGGCAACTTGATAGCAGAGTTTGATGG: 1.53; for TCGAGTAAGTTAGGGGCATTCAGAATGGCGTCGA: 0.686; for CCTACTGGGCCAAAGGTCATTGCTTCCAATGCTC: 6.51.
As for TTACCAAGGTGAAGATCGTTGATCCCTCTGTAGA, the PBM binding z-score came to 1.14.
CCAGGCAGGTGAAAGGTAACTCAGTCTGGTACGC came in with a PBM binding z-score of 3.13.
Turning to CCTCGGAGGACAGAAGGTCAGAGGTGTCCGCTTT, the PBM binding z-score stood at 2.06.
On the same count and under the same terms, the same measure for GCGACTGGGGCAAAGCAGGTTACCATTAGGTTGG: 1.4; for TCTCGGAGAACACGAAAGGTCAGAGCTCGACATC: 3.32; for CCTTACGGGTCAAGAGGTTATAGCACGACGAGCG: 5.58.
TAGCCTAGGTCGTGGGCCAGTATACCACGCGAAC displayed a PBM binding z-score of 0.972.
The same measure, in the same setting: with TCATATAGGTAAATGCTAGGTGAAGGTCCGATCT the figure was 1.29; with CCGAGTAGGTTATGGGGCATTCTGGCAACGGTGA, 2.14.
Still for that read-out and setting: with TCATATAGGTTAACAGGTGAAAGTCCGTAAGTTA the figure was 3.68; with CCTCGGAGGACAGAAGGTCAGAGATGTCCGCTTT, 1.55.
In the case of GCTTGTAGATCAATGTTAAGAAAGACTAAGCTAA, the PBM binding z-score was -0.584.
Same read-out and setting: the same measure for GGAACGAAGGCAAGTTGATAGCAGAGTTTGATGG: -0.649; for CCTAGTTGGCCAGGAGGTCACACACCGGATATGA: 4.15.
As to GATACAGGATCAAGGCCAGAGTACGCGTATTGAT, the PBM binding z-score was -0.133.
In turn, ATATGTAGGTTATCGAGTCATTCAGTTTGCGCAT came in with a PBM binding z-score of 3.37.
The same measure, in the same setting: the same measure for ACTATCAGTTGACTTAGGGCAACCGATACGACGC: 0.113.
Same read-out and setting: with CATACAAGGTCAGCTAGGCCAGAGTAGGGACGGC the figure was 4.45; with CGTCGAAGTTCAACTAAGGTAACGTAAAGCACGC, 3.15.
In turn, ATATGTAGGTTATATCCGGGTCATTCAGGCTATG came in with a PBM binding z-score of 4.19.
TCTGGTTGGTCACGGAGGTCACACACGACGGGTA registered a PBM binding z-score of 3.99.
Same read-out and setting: the same measure for TCGAGTAGGTTAGTCGGGGCATGCAGCCAACATA: 0.523; for CCTAACGGGTCACGAGGTTATAGCACGACGAGCG: 5.76.
